Inconclusive results are not listed. The source made the active and inactive calls. The calls were made as follows: active = hit-call score of the fitted dose curve at least 0.9, where 1 is the maximum; inconclusive = response in the unintended direction; inactive = score below 0.9.
Each compound was assayed against human Vitamin D Receptor (VDR), VDR (gene 7421) (UniProt P11473) (assay: ATG_VDR_TRANS: Attagene TRANS-FACTORIAL HepG2 Assay for human Vitamin D Receptor (VDR) (AID 2283022)).
Chain of human Vitamin D Receptor (VDR), VDR (gene 7421) (P11473 whole entry, looked up, the tested form may be a part): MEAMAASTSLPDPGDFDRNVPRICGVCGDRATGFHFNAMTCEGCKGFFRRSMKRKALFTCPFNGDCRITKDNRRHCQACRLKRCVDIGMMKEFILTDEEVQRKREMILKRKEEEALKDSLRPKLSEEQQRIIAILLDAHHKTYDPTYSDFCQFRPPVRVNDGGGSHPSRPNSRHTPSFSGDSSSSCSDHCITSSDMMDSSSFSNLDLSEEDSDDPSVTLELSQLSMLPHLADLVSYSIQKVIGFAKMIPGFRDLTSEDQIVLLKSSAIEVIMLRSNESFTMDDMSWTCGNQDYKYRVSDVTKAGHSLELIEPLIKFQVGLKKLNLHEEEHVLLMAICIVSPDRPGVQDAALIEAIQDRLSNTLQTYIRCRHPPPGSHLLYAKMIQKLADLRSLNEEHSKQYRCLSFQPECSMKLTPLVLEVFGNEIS
How it was run: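 HepG2 cells were transiently transfected with multiple GAL4-UAS reporter units, so signal reflects exogenous chimeric receptor-Gal4 activity. After 24 h compound exposure, reporter mRNA was measured by RT-PCR, fluorescent labelling and capillary electrophoresis, fitted for gain of signal versus DMSO.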
With `CCOC(=O)c1ccccc1S(=O)(=O)NC(=O)Nc1nc(Cl)cc(OC)n1` the outcome was “inactive”.
In the case of `CN(C)CCN(C)C`, the outcome is reported as “inactive”.
For `ClCCN1CCOCC1`, the outcome was “inactive”.
In the case of `CCCCS(=O)(=O)Cl`, the outcome is reported as “inactive”.
In the case of `N#Cc1ccncc1`, the outcome is reported as “inactive”.
